Inconclusive results are not listed. The source made the active and inactive calls. The call rests on the fitted dose curve; in most records, active means well fitted cell-killing curve with a large enough effect; inconclusive means small, poorly fitted or top-dose-only effect, or effect the other way; inactive means no such curve, though single readings can be large or run the other way.
Tests used:
[1] = Quantitative High-Throughput drug screen in 47 multiple myeloma cell lines against the NCATS MIPE library collection: OPM1_PLB cell viability assay (AID 1918989); further: nearly all actives have a fitted effect of over 40% in size
How it was run: (§1)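 MIPE 4.0 approved/investigational drugs; 500 cells/well; 48 h 37 °C humidified 5% CO2; CTG luminescence readout; DMSO = 100%, media = 0% viability.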

[2] = Quantitative High-Throughput drug screen in 47 multiple myeloma cell lines against the NCATS MIPE library collection: SKMM1_PLB cell viability assay (AID 1919863); settings: SKMM1 myeloma viability, CellTiter-Glo ATP, 48 h; viability: active compounds read low; further: nearly all actives have a fitted effect of over 35% in size; on viability: series mostly up to about 46 µM
How it was run: as §1

[3] = Quantitative High-Throughput drug screen in 47 multiple myeloma cell lines against the NCATS MIPE library collection: U266_ATCC cell viability assay (AID 1919864); further: nearly all actives have a fitted effect of over 35% in size
How it was run: as §1

[4] = Quantitative High-Throughput drug screen in 47 multiple myeloma cell lines against the NCATS MIPE library collection: XG6_PLB cell viability assay (AID 1919865); further: nearly all actives have a fitted effect of over 40% in size
How it was run: as §1

[5] = Quantitative High-Throughput drug screen in 47 multiple myeloma cell lines against the NCATS MIPE library collection: PE2_PLB cell viability assay (AID 1919869); further: nearly all actives have a fitted effect of over 35% in size
How it was run: as §1

[6] = Quantitative High-Throughput drug screen in 47 multiple myeloma cell lines against the NCATS MIPE library collection: XG1_PLB cell viability assay (AID 1919866); further: nearly all actives have a fitted effect of over 35% in size
How it was run: as §1

[7] = Quantitative High-Throughput drug screen in 47 multiple myeloma cell lines against the NCATS MIPE library collection: VP6_DJ cell viability assay (AID 1919867); further: nearly all actives have a fitted effect of over 40% in size
How it was run: as §1

[8] = Quantitative High-Throughput drug screen in 47 multiple myeloma cell lines against the NCATS MIPE library collection: UTMC2_PLB cell viability assay (AID 1919868); further: nearly all actives have a fitted effect of over 55% in size
How it was run: as §1

[9] = Quantitative High-Throughput drug screen in 47 multiple myeloma cell lines against the NCATS MIPE library collection: PCM6_Riken cell viability assay (AID 1919870); further: nearly all actives have a fitted effect of over 30% in size
How it was run: as §1

[10] = Quantitative High-Throughput drug screen in 47 multiple myeloma cell lines against the NCATS MIPE library collection: RPMI8226_ATCC cell viability assay (AID 1919871); further: nearly all actives have a fitted effect of over 30% in size
How it was run: as §1
Potency means the concentration at half of the fitted maximal effect.

CC(C)Oc1ccc2c(=O)c(-c3ccccc3)coc2c1
inactive: Potency [1] | viability [2] 100% | Potency [3] | Potency [4] | Potency [5]

O=Nc1c(-c2c(O)[nH]c3cc(Br)ccc23)[nH]c2ccccc12
active: Potency [1] 5.26 µM | Potency [2] 20.9 µM | Potency [3] 16.6 µM | Potency [4] 3.32 µM | Potency [6] 5.9 µM | Potency [7] 5.26 µM | Potency [8] 8.33 µM | Potency [5] 5.26 µM | Potency [9] 3.32 µM | Potency [10] 18.7 µM

CCN(CC)CCOc1ccc(Nc2ncc3cc(-c4c(Cl)cccc4Cl)c(=O)n(C)c3n2)cc1
active: Potency [1] 0.0187 µM | Potency [2] 5.26 µM | Potency [3] 10.5 µM | Potency [4] 0.0296 µM | Potency [6] 0.59 µM | Potency [7] 0.0083 µM | Potency [8] 0.132 µM | Potency [5] 0.0418 µM | Potency [10] 2.35 µM

Oc1ccc(OCc2ccccc2)cc1
active: Potency [2] 7.43 µM
inactive: Potency [1] | Potency [3] | Potency [6] | Potency [7] | Potency [8] | Potency [5]

CCCCc1ccc2nc(NC(=O)OC)[nH]c2c1
active: Potency [1] 0.0209 µM | Potency [2] 0.0469 µM | Potency [3] 0.743 µM | Potency [7] 0.0047 µM | Potency [5] 0.0418 µM | Potency [9] 0.0935 µM | Potency [10] 0.418 µM

Nc1ccc(S(N)(=O)=O)cc1
inactive: Potency [1] | viability [2] 120% | Potency [3] | Potency [4] | Potency [6] | Potency [8] | Potency [5]

CCCCCCCCOc1ccccc1C(=O)Nc1ccc(C(=O)OCC[N+](C)(CC)CC)cc1
active: Potency [1] 18.7 µM | Potency [2] 26.4 µM | Potency [3] 20.9 µM | Potency [4] 16.6 µM | Potency [6] 16.6 µM | Potency [8] 16.6 µM | Potency [5] 16.6 µM | Potency [9] 16.6 µM

O=C1NC(=O)C(c2ccccc2[N+](=O)[O-])=C1Nc1ccc(O)c(Cl)c1
active: Potency [4] 6.62 µM | Potency [6] 8.33 µM
inactive: Potency [1] | viability [2] 110% | Potency [3] | Potency [8]

CN(C)C(=O)COC(=O)Cc1ccc(OC(=O)c2ccc(N=C(N)N)cc2)cc1
inactive: viability [2] 150% | Potency [7] | Potency [10]
active: Potency [1] 0.418 µM | Potency [3] 26.4 µM | Potency [4] 5.26 µM | Potency [5] 5.26 µM

CCN(CC)C(=S)SSC(=S)N(CC)CC
active: Potency [1] 0.001 µM | Potency [2] 0.0105 µM | Potency [3] 0.0059 µM | Potency [4] 0.001 µM | Potency [6] 0.001 µM | Potency [7] 0.001 µM | Potency [8] 0.0118 µM | Potency [9] 0.001 µM

N[C@@H](Cc1cc(I)c(Oc2cc(I)c(O)c(I)c2)c(I)c1)C(=O)O
inactive: Potency [1] | viability [2] 121% | Potency [3] | Potency [4] | Potency [6] | Potency [7] | Potency [5] | Potency [9]

O=c1c(O)c(-c2ccc(O)cc2O)oc2cc(O)cc(O)c12
inactive: Potency [1] | viability [2] 122% | Potency [3] | Potency [4] | Potency [9]
active: Potency [6] 0.833 µM

Cc1nccn1CC1CCc2c(c3ccccc3n2C)C1=O (stereo not drawn)
active: Potency [1] 18.7 µM | Potency [3] 23.5 µM
inactive: viability [2] 99.5% | Potency [7] | Potency [5] | Potency [9] | Potency [10]

NCCCCNCCCN
active: Potency [1] 23.5 µM | Potency [2] 20.9 µM | Potency [3] 7.43 µM | Potency [6] 20.9 µM | Potency [7] 26.4 µM | Potency [5] 16.6 µM | Potency [9] 16.6 µM | Potency [10] 23.5 µM

CN(C)c1ccc2nc3ccc(=[N+](C)C)cc-3sc2c1
active: Potency [1] 3.72 µM | Potency [2] 1.66 µM | Potency [3] 8.33 µM | Potency [4] 5.26 µM | Potency [6] 1.32 µM | Potency [7] 1.32 µM | Potency [8] 1.48 µM | Potency [5] 3.72 µM | Potency [10] 6.62 µM

O=c1cc(N2CCOCC2)oc2c(-c3ccccc3)cccc12
active: Potency [1] 10.5 µM | Potency [2] 14.8 µM | Potency [3] 18.7 µM

O=C(CCc1ccc(O)cc1)c1c(O)cc(O)cc1O
inactive: Potency [3]
active: Potency [1] 1.18 µM | Potency [2] 1.05 µM | Potency [4] 0.118 µM | Potency [6] 0.132 µM | Potency [7] 0.418 µM | Potency [8] 0.332 µM | Potency [5] 5.26 µM | Potency [9] 0.235 µM

Nc1cccc2c1CN(C1CCC(=O)NC1=O)C2=O (stereo not drawn)
inactive: Potency [1] | viability [2] 122% | Potency [3] | Potency [4]
active: Potency [6] 3.03 µM | Potency [7] 4.81 µM

O=C(O)c1cccc(-c2noc(-c3ccccc3F)n2)c1
active: Potency [2] 9.35 µM | Potency [3] 18.7 µM
inactive: Potency [1] | Potency [4] | Potency [6] | Potency [5] | Potency [9] | Potency [10]

CCC[C@@H]1C[C@@H](C(=O)N[C@@H]([C@H]2O[C@H](SC)[C@H](O)[C@@H](O)[C@H]2O)[C@@H](C)O)N(C)C1
active: Potency [8] 0.0166 µM
inactive: Potency [1] | Potency [3] | Potency [4] | Potency [6]

O=C(NC(Cc1cc(=O)[nH]c2ccccc12)C(=O)O)c1ccc(Cl)cc1 (stereo not drawn)
inactive: Potency [1] | viability [2] 118% | Potency [5]
active: Potency [4] 26.4 µM | Potency [6] 23.5 µM
